Source: PubChem (several laboratories)
Calb biofilm kill – kills Candida albicans biofilms | C. albicans biofilm + clotrimazole, Alamar Blue | inhibition, % at 6 µM | hit rate 0.14% among 85,000 | AID 834;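 active = inhibition above 20%; inactive = inhibition below 20%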;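 also: preformed 24 hr biofilms exposed to compound for 48 hr; 0% = biofilm without compound and 100% = blank killed by clotrimazole plus chlorhexidine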
BAP1 inh – blocks human BAP1 ubiquitin-AMC hydrolysis; recombinant BAP1, Ub-AMC hydrolysis fluorescence kinetic; hits give low values; activity remaining (% of control), % at 20 µM; hit rate 0.48% among 72,000;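 active = activity remaining at or below 50% of control, provided the compound also passes the data quality filters; inactive = the rest, including low values that fail the filters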;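 also: 100% = DMSO wells rate and 0% = substrate alone blank rate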
FXIIa inh mix – blocks human factor XIIa in pooled compound mixtures. AID 684. inhibition, % at 5 µM. purified FXIIa, fluorogenic substrate. P00748. hit rate 0.2% among 62,000;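 also: 0% = enzyme without compound and 100% = no enzyme blank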
C1s inh – human complement C1s inhibition. P09871. purified C1s, fluorogenic AMC substrate, pooled mixtures. mean inhibition % of two 10-compound mixtures (hits give high values), % at 5 µM (by protocol). hit rate 0.16% among 62,000;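 active = inhibition above 20% in each of the two 10-compound mixture wells holding the compound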;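 also: 0% = enzyme wells lacking compound mixture and 100% = no-enzyme blank wells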
FXIa inh mix – factor XIa (human) inhibition, mixture screen; hit rate 0.19% among 62,000; inhibition, % at 5 µM; purified FXIa, fluorogenic substrate, pooled mixtures; P03951;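 also: each value is inhibition by a whole ten-compound pool holding the compound; 0% = enzyme with no mixture and 100% = wells lacking enzyme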
Target sequence (P03951 19-387 limits assumed): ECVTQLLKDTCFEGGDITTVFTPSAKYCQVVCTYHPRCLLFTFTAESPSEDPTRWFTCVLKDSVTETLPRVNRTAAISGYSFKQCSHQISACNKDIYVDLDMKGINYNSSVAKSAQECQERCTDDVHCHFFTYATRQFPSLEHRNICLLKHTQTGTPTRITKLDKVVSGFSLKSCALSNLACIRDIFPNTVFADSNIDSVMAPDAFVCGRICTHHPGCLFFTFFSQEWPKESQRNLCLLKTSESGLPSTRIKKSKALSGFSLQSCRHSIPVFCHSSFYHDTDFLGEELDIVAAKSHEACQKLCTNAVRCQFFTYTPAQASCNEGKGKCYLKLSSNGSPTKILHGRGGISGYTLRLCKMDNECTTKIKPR
Target sequence (P03951 388-625 limits assumed): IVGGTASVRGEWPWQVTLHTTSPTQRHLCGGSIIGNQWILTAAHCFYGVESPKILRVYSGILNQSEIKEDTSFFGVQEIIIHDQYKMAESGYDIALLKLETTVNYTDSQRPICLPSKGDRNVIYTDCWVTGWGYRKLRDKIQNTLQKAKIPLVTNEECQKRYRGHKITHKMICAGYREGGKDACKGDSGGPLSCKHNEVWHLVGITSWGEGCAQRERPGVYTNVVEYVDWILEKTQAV
CatG inh – blocks human cathepsin G enzyme activity; P08311; purified enzyme, AMC-tetrapeptide fluorescence, pooled mixtures; inhibition, % at 5 µM (by protocol); hit rate 0.2% among 62,000;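 active = inhibition above 20% in each of the two mixture wells holding the compound; inactive = inhibition of 20% or less in either well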;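 also: 0% = enzyme control without mixture and 100% = blank lacking enzyme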
An asterisk follows results filed as active. Rows were chosen to be rich in hits. Some 0.8% of all compounds tested hit in one or more screens of this group. Rule as the data show it, unless noted: active = inhibition above about 20% (passing the limit was not always enough); inactive = the rest.

How did COc1ccc2c(c1)CCc1c(C(=O)NCCN3CCOCC3)noc1-2 do in these assays?
Calb biofilm kill: 0; BAP1 inh: 98; FXIIa inh mix: 5; C1s inh: -25; FXIa inh mix: 11; CatG inh: 58*

What do the screens show for `O=C(NCc1ccco1)C(Cc1ccccc1)N1C(=O)c2ccccc2C1=O` (configuration not stated)?
Calb biofilm kill: 2; BAP1 inh: 97; FXIIa inh mix: 4; C1s inh: 1; FXIa inh mix: 26*; CatG inh: -2

What do the screens show for `COc1ccccc1-c1cc(C(=O)NCc2ccccc2)no1`?
Calb biofilm kill: 0; BAP1 inh: 96; FXIIa inh mix: -4; C1s inh: -22; FXIa inh mix: 11; CatG inh: 51*

Results for COc1ccc(N2C(=O)C3CCCN3C2c2ccccc2)cc1Cl (configuration not stated) ?
Calb biofilm kill: 3; BAP1 inh: 99; FXIIa inh mix: 2; C1s inh: -33; FXIa inh mix: 3; CatG inh: -9

How did CN(C1CCCCC1)S(=O)(=O)c1ccc(C(=O)O)cc1 do in these assays?
Calb biofilm kill: 25*; BAP1 inh: 95; FXIIa inh mix: -3; C1s inh: 1; FXIa inh mix: -1; CatG inh: 8

How did COc1ccc(C(=O)n2nc(-c3ccccc3)nc2N)cc1OC do in these assays?
Calb biofilm kill: 6; BAP1 inh: 67; FXIIa inh mix: 8; C1s inh: -7; FXIa inh mix: 13; CatG inh: 44*

What do the screens show for `COCC(C)NC(=O)c1noc2c1CCc1cc(OC)ccc1-2` (configuration not stated)?
Calb biofilm kill: 4; BAP1 inh: 95; FXIIa inh mix: 0; C1s inh: 12; FXIa inh mix: 6; CatG inh: 39*

How did CC(NC(=O)Cn1cc(C(=O)C2CC2)c2ccccc21)c1ccccc1 (configuration not stated) do in these assays?
Calb biofilm kill: 5

What do the screens show for `Cn1nnnc1SCC(=O)c1c(N)n(C)c(=O)n(C)c1=O`?
Calb biofilm kill: 7; BAP1 inh: 117; FXIIa inh mix: 0; C1s inh: 5; FXIa inh mix: -3; CatG inh: 8

Results for O=C(O)COCc1nc2ccccc2[nH]1 ?
Calb biofilm kill: 7; BAP1 inh: 105; FXIIa inh mix: -11; C1s inh: 22*; FXIa inh mix: 10; CatG inh: 14

Results for CCc1ccc(NC2=NCC(=O)N2c2ccc3c(c2)OCCO3)cc1 ?
Calb biofilm kill: 6; BAP1 inh: 109; FXIIa inh mix: 9; C1s inh: 13; FXIa inh mix: 12; CatG inh: 10

What do the screens show for `O=S(=O)(Nc1ccc2c(c1)OCO2)c1ccccc1`?
Calb biofilm kill: 6

How did Cc1cc(C)n(CCc2nc3c4ccccc4nc(SCc4ccc(C#N)cc4)n3n2)n1 do in these assays?
Calb biofilm kill: 4; BAP1 inh: 87; FXIIa inh mix: 26*; C1s inh: 11; FXIa inh mix: 6; CatG inh: 7

Results for Cc1nc(-c2cccc(S(=O)(=O)N3CCOCC3)c2)cs1 ?
BAP1 inh: 129; FXIIa inh mix: 10; C1s inh: 7; FXIa inh mix: 5; CatG inh: 9

How did Cn1c(=O)c2c(nc(CN3CCN(Cc4ccccc4)CC3)n2Cc2ccccc2)n(C)c1=O do in these assays?
Calb biofilm kill: 20*; BAP1 inh: 106; FXIIa inh mix: -2; C1s inh: -20; FXIa inh mix: 4; CatG inh: 11

What do the screens show for `CCn1c(SC)nnc1-c1sc2cc(Cl)ccc2c1Cl`?
Calb biofilm kill: -1; BAP1 inh: 82; FXIIa inh mix: 42*; C1s inh: 15; FXIa inh mix: 18; CatG inh: 10

How did COc1ccc(OCCCC(=O)NCC(C)C)cc1 do in these assays?
Calb biofilm kill: 64*

How did CCOc1c(Cl)cc(CNCC(C)C)cc1OC do in these assays?
Calb biofilm kill: 59*

What do the screens show for `COc1ccccc1NC(=O)CSc1nc2ccccc2n1C(C)=O`?
Calb biofilm kill: -4; BAP1 inh: 93; FXIIa inh mix: 6; C1s inh: -1; FXIa inh mix: 4; CatG inh: -2

What do the screens show for `CCC(C)(C)n1nnnc1C(c1cccc(C#N)c1)N1CCN(c2cccc(C)c2C)CC1` (configuration not stated)?
Calb biofilm kill: 6; FXIIa inh mix: 15; C1s inh: 2; FXIa inh mix: 0; CatG inh: -4

What do the screens show for `COc1ccccc1NC(=O)CSc1nnc(-c2ccccn2)n1Cc1ccco1`?
Calb biofilm kill: 5; FXIIa inh mix: 3; C1s inh: 28; FXIa inh mix: 50*; CatG inh: 31*

How did COc1ccc(C2C=C(c3ccccc3)Nc3nc(CCCO)nn32)cc1 (configuration not stated) do in these assays?
Calb biofilm kill: 6; FXIIa inh mix: 9; C1s inh: -26; FXIa inh mix: 41*; CatG inh: 10

How did COc1ccc2c(c1)CCc1c(C(=O)NC3CCCCC3)noc1-2 do in these assays?
Calb biofilm kill: 4; BAP1 inh: 92; FXIIa inh mix: 1; C1s inh: 3; FXIa inh mix: 26; CatG inh: 74*

What do the screens show for `O=C(c1ccncc1)N(Cc1cc2ccccc2[nH]c1=O)C1CCCCC1`?
Calb biofilm kill: 4; BAP1 inh: 60; FXIIa inh mix: 13; C1s inh: 2; FXIa inh mix: 8; CatG inh: 5

Results for COc1ccc2[nH]c(=O)c(CN(Cc3nnnn3Cc3ccc(F)cc3)CC3CCCO3)cc2c1 (configuration not stated) ?
Calb biofilm kill: 1; FXIIa inh mix: 21*; C1s inh: -20; FXIa inh mix: 6; CatG inh: -5

What do the screens show for `COc1ccc(S(=O)(=O)n2nc(OC(=O)c3cccs3)cc2N)cc1`?
BAP1 inh: 105; FXIIa inh mix: 2; C1s inh: -16; FXIa inh mix: 21; CatG inh: 38*

Results for O=C(NCc1ccc2c(c1)OCO2)c1cccc(N2CCCC2=O)c1 ?
Calb biofilm kill: 6; BAP1 inh: 99; FXIIa inh mix: 27*; C1s inh: 15; FXIa inh mix: 5; CatG inh: 11

What do the screens show for `CCOc1ccc2[nH]c3c(N4CCN(c5ccccn5)CC4)ncnc3c2c1`?
Calb biofilm kill: -2; BAP1 inh: 71; FXIIa inh mix: 1; C1s inh: 69*; FXIa inh mix: 1; CatG inh: 11

How did Cc1ccc(S(=O)(=O)N2CCCC2C(=O)Nc2ccc(O)cc2)cc1 (configuration not stated) do in these assays?
Calb biofilm kill: 11; BAP1 inh: 90; FXIIa inh mix: 4; C1s inh: 4; FXIa inh mix: 1; CatG inh: 7

What do the screens show for `COC(=O)Cn1c(CCC(=O)O)ccc1-c1ccccc1`?
Calb biofilm kill: 31*; BAP1 inh: 76; FXIIa inh mix: 3; C1s inh: -6; FXIa inh mix: -3; CatG inh: 7

How did COc1ccc(C(=O)Nc2ccc(N3CCCC3)cc2)cc1 do in these assays?
Calb biofilm kill: 80*
